Where “and” joins values, the source holds several entries; their conditions need not be identical. Equal values may be shown once. A number with no mark means an inactive call. Records with an inconclusive call do not appear. A structure can be active in one record and inactive in another. Calls of active or inactive are those of the source. Unless noted, calls come from the whole dose curve; as a rule, active = well fitted inhibition curve with a large enough effect; inconclusive = small, poorly fitted or top-dose-only effect; inactive = flat fitted curve, though single readings scatter. Where a SMILES comes first, the peptide text is derived from it. Bridges are numbered along the chain shown (N, C = ends). [ ]: non-standard residue; d: D form. The star is where a group is joined. X2 = CC[C@H](C)CCCCC(=O)*; Dab = NCC[C@H](N)C(=O)O
Tests used:
[1] = Drug repurposing screens with cells derived from glioblastoma tumor samples (AID 1345199); details: GBM patient neurospheres viability, ATP luminescence, 48 h; note: nearly all actives have a fitted effect of over 40% in size; note: potency is the fitted concentration of half-maximal effect; for activity, negative = cell killing: % is set by controls: 0 for no effect and ±100 for the full control effect
In short: (§1)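 Four patient lines of CD133+ GBM neurospheres were screened at several concentrations; hits were retested in those lines plus three slower-growing GBM lines, using 48-hour treatment and ATP-based viability.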

astro = control astrocytes; assay: as above; details: viability, ATP luminescence, 48 h; series mostly up to 45.9 µM
In short: as §1

[2] = target: Nuclear receptor subfamily 1 group I member 2 (Rattus norvegicus) (UniProt Q9R1A7); assay: qHTS assay for small molecule activators of the rat pregnane X receptor (rPXR) signaling pathway (AID 651751; call rule not given here; note: 0% is about no effect); details: rPXR reporter cells, luciferase (One-Glo), 24 h
[3] = at 45.9 µM (top of the series), tumour line B
[4] = at 45.9 µM (top of the series), tumour line D
[5] = at 46 µM (top of the series), tumour line A
[6] = at 46.1 µM (top of the series), tumour line C

Sequence of Nuclear receptor subfamily 1 group I member 2 (Rattus norvegicus) (Q9R1A7 whole entry, looked up): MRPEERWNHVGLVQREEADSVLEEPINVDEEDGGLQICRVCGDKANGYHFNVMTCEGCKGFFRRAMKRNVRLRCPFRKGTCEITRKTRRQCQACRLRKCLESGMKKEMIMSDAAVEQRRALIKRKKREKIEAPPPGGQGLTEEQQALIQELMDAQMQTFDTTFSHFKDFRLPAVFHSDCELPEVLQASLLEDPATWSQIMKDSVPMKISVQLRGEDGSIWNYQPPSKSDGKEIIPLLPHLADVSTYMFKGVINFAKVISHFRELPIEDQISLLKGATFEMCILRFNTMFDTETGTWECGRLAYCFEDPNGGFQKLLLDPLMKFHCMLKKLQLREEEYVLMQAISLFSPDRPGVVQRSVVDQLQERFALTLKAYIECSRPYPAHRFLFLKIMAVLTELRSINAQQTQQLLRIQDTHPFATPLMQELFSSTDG

## CC[C@H](C)CCCCC(=O)N[C@@H](CCN)C(=O)N[C@H](C(=O)N[C@@H](CCN)C(=O)N[C@H]1CCNC(=O)[C@@H]([C@H](C)O)NC(=O)[C@H](CCN)NC(=O)[C@H](CCN)NC(=O)[C@H](CC(C)C)NC(=O)[C@@H](CC(C)C)NC(=O)[C@H](CCN)NC1=O)[C@@H](C)O (X2-[Dab]T[Dab][Dab][Dab][dL]L[Dab][Dab][dT]; lactam 4-C)
[1]; at 20 µM (top of the series), tumour line C
  activity, negative = cell killing: 7.06%
[1]; at 21.2 µM (top of the series), tumour line B
  activity, negative = cell killing: -0.409%
[1]; at 21.2 µM (top of the series), tumour line D
  activity, negative = cell killing: -6.08%
[1]; at 21.3 µM (top of the series), tumour line A
  activity, negative = cell killing: -17.3%
astro
  Potency: inactive

## Nc1nccs1
[1]; [3]
  activity, negative = cell killing: -17.5%
[1]; [4]
  activity, negative = cell killing: -10.5%
[1]; [5]
  activity, negative = cell killing: -20.4%
[1]; [6]
  activity, negative = cell killing: -24.6%
astro
  Potency: inactive
[2]
  max response: -2.21%

## Cc1ccc(S(=O)(=O)O)cc1C
[1]; [3]
  activity, negative = cell killing: -6.15%
[1]; [4]
  activity, negative = cell killing: 0.633%
[1]; [5]
  activity, negative = cell killing: -2.37%
[1]; [6]
  activity, negative = cell killing: -2.17%
astro
  Potency: inactive
[2]
  max response: 0.795%

## C[C@H](CCC(=O)O)[C@H]1CC[C@H]2[C@@H]3CC[C@@H]4C[C@H](O)CC[C@]4(C)[C@H]3C[C@H](O)[C@]12C
[1]; [3]
  activity, negative = cell killing: -4.54%
[1]; [4]
  activity, negative = cell killing: 7.18%
[1]; [5]
  activity, negative = cell killing: -19.5%
[1]; [6]
  activity, negative = cell killing: -8.85%
astro
  Potency: inactive
[2]
  max response: -12.5%

## CC/C=C\C/C=C\C/C=C\CCCCCCCC(=O)O
[1]; [3]
  activity, negative = cell killing: 8.6%
[1]; [4]
  activity, negative = cell killing: -7.43%
[1]; [5]
  activity, negative = cell killing: -13.9%
[1]; [6]
  activity, negative = cell killing: 5.73%
astro
  Potency: inactive
[2]
  max response: -2.75%

## C[C@H](CCC(=O)O)[C@H]1CC[C@H]2[C@@H]3[C@H](O)C[C@@H]4C[C@H](O)CC[C@]4(C)[C@H]3C[C@H](O)[C@]12C
[1]; [3]
  activity, negative = cell killing: -1.15%
[1]; [4]
  activity, negative = cell killing: 1.82%
[1]; [5]
  activity, negative = cell killing: -16.5%
[1]; [6]
  activity, negative = cell killing: -12.6%
astro
  Potency: inactive
[2]
  max response: -1%

## CCOC(C)OCC
[1]; [3]
  activity, negative = cell killing: -4.71%
[1]; [4]
  activity, negative = cell killing: -10.7%
[1]; [5]
  activity, negative = cell killing: -12.1%
[1]; [6]
  activity, negative = cell killing: -14.4%
astro
  Potency: inactive
[2]
  max response: 0.058%

## CCCCC
[1]; [3]
  activity, negative = cell killing: -6.65%
[1]; [4]
  activity, negative = cell killing: -7.88%
[1]; [5]
  activity, negative = cell killing: -21.1%
[1]; [6]
  activity, negative = cell killing: 22.7%
astro
  Potency: inactive
[2]
  max response: -1.73%

## c1ccc2ccccc2c1
[1]; [3]
  activity, negative = cell killing: -9.97%
[1]; [4]
  activity, negative = cell killing: 9.45%
[1]; [5]
  activity, negative = cell killing: -4.53%
[1]; [6]
  activity, negative = cell killing: -18.3%
astro
  Potency: inactive
[2]
  max response: -1.58% and 3.23%

## OCl
[1]; [3]
  activity, negative = cell killing: -3.7%
[1]; [4]
  activity, negative = cell killing: -8.71%
[1]; [5]
  activity, negative = cell killing: -24.4%
[1]; [6]
  activity, negative = cell killing: -3.94%
astro
  Potency: inactive
[2]
  max response: -4.49%

## COC(=O)c1ccccc1O
[1]; [3]
  activity, negative = cell killing: -5.99%
[1]; [4]
  activity, negative = cell killing: -6.33%
[1]; [5]
  activity, negative = cell killing: -21.5%
[1]; [6]
  activity, negative = cell killing: 12.1%
astro
  Potency: inactive
[2]
  max response: -2.2% and 1.51%

## CC(C)O
[1]; [3]
  activity, negative = cell killing: -6.9%
[1]; [4]
  activity, negative = cell killing: -24.5%
[1]; [5]
  activity, negative = cell killing: -15.4%
[1]; [6]
  activity, negative = cell killing: -14.2%
astro
  Potency: inactive
[2]
  max response: -7.02%

## CC(C)CCCCCCc1ccc(O)cc1
[1]; [3]
  activity, negative = cell killing: -21.6%
[1]; [4]
  activity, negative = cell killing: -27.3%
[1]; [6]
  activity, negative = cell killing: -24.2%
[1]; tumour line A
  Potency: 22.4 µM (active)
astro
  Potency: inactive
[2]
  max response: -1.23%

## CCCC(CCC)C(=O)OC1C[C@H]2CC[C@@H](C1)[N+]2(C)C (stereo partly drawn)
[1]; [3]
  activity, negative = cell killing: -8.76% and -2.82%
[1]; [4]
  activity, negative = cell killing: -23.5% and -24.1%
[1]; [6]
  activity, negative = cell killing: -20.2%
[1]; tumour line A
  Potency: 17.8 µM (active)
astro
  Potency: inactive

## CC1=CCC2CC1C2(C)C (stereo not drawn)
[1]; [3]
  activity, negative = cell killing: -2.1%
[1]; [4]
  activity, negative = cell killing: 2.05%
[1]; [5]
  activity, negative = cell killing: -19.4%
[1]; [6]
  activity, negative = cell killing: 11.1%
astro
  Potency: inactive
[2]
  max response: 1.07%

## O=C(CCCCCCCCCCCCC1CCCC1)Nc1ccc(S(=O)(=O)c2ccc(NC(=O)CCCCCCCCCCCCC3CCCC3)cc2)cc1
[1]; [3]
  activity, negative = cell killing: 0.38%
[1]; [4]
  activity, negative = cell killing: -17.2%
[1]; [6]
  activity, negative = cell killing: -32.4%
astro
  Potency: inactive

## C[Si](C)(C)O[Si](C)(C)C
[1]; [3]
  activity, negative = cell killing: -9.61%
[1]; [4]
  activity, negative = cell killing: -4.16%
[1]; [5]
  activity, negative = cell killing: -2.42%
[1]; [6]
  activity, negative = cell killing: -22.1%
astro
  Potency: inactive
[2]
  max response: -0.472%
